The list is not random: actives were taken first. Their share in the collection is about 3.5%.
BoNT-F LC inh: blocks Botulinum neurotoxin F light chain protease | Multiplex microsphere protease cleavage assay, flow cytometry | inhibition, % at 10 µM | 360,000 compounds, 0.22% hits | AID 588497; in the data active means inhibition above about 35%, passing the limit was not always enough; inconclusive means no clear call, values can overlap the other calls
Autofluor counter: flagged as autofluorescent in microsphere protease counterscreen | compound autofluorescence counterscreen, microsphere flow cytometry; stronger effect = higher value | AID 624483 | fluorescence intensity (concentration not given with the values) | 360,000 compounds, 3.1% hits; in the data active means fluorescence intensity above about 16000; inconclusive means no clear call, values can overlap the other calls
BH1578 lux ind: quorum light induction in luxS cqsA deficient V. cholerae | activation, % at 18.7 µM | 350,000 compounds, 0.16% hits | V. cholerae BH1578 lux reporter, luminescence, 6 h | AID 588436; in the data active means activation mostly above about 9.7%, no sharp cut-off; inconclusive means no clear call, values can overlap the other calls; inactive means mostly below about 3.7%
BoNT A protease: inhibitors of Botulinum neurotoxin A light chain protease; multiplex microsphere protease substrate cleavage, flow cytometry; inhibition, % at 10 µM; 360,000 compounds, 0.17% hits; AID 588499
Anthrax LF prot: inhibitors of Bacillus anthracis lethal factor protease | P15917 | multiplex microsphere protease cleavage assay, LF | inhibition, % at 10 µM | 360,000 compounds, 0.12% hits | AID 588501
Large screens that a line does not name were inactive. Unless noted, no stated cut-off is given here; in the data, active means inhibition above about 30%; inconclusive means no clear call, values can overlap the other calls; inactive means below that.

CSc1ccc(C(=S)N2CCN(Cc3ccccc3)CC2)cc1	Autofluor counter 19865
Cc1sc2ncnc(N3CCC(C)CC3)c2c1C	none
O=C(COC(=O)Cn1cnc2ccccc21)NCc1ccc(F)cc1	none
Cc1cc(C)c(C)c(S(=O)(=O)N2CCC(C(=O)Nc3ccc(S(=O)(=O)N4CCOCC4)cc3)CC2)c1C	none
CCn1nc(C)c(NC(=O)c2cc(Br)ccc2Cl)c1C	Autofluor counter 19900
CC(C)Cc1nc2oc3c(NCCCN4CCOCC4)ncnc3c2c2c1CCC2	Autofluor counter 23301
COc1ccc(C)c(NC(=O)C2CC(=O)NC3=C2C(=O)CCC3)c1 (stereo not drawn)	none
COc1ccc(Nc2nc(N3CCCC3)nc(N3CCCC3)n2)c(OC)c1	Autofluor counter 20538
COc1cccc(/C=C2/Oc3ccccc3N(CC(=O)NCC3CCCO3)C2=O)c1 (stereo not drawn)	none
COc1ccccc1NC(=O)CSc1nc(N)cc(N)n1	Autofluor counter 21327
Cc1ncc2c(c1OC(=O)c1ccccc1)COC(C)(C)OC2	Autofluor counter 23118, BoNT A protease inconclusive
O=C(NCc1ccc(F)cc1)c1cccc2c1C(=O)c1ccc(N3CCC(Cc4ccccc4)CC3)cc1S2(=O)=O	Anthrax LF prot 33.1
CC(CCc1ccccc1)NC(=O)COC(=O)c1cccnc1Cl (stereo not drawn)	none
O=C(O)CCC(=O)NNC(=O)CCC1CCCCC1	none
O=C1CC(c2ccccc2)CC(O)=C1C=NCCN1CCN(C(=O)Nc2ccccc2)CC1 (stereo not drawn)	Autofluor counter 22422
Cc1cc(C)n2nc(SCCCC(=O)c3ccc(F)cc3)nc2n1	none
COc1ccccc1C1=NNC(=Nc2cccc(S(=O)(=O)N(C)C)c2)SC1	none
CC1CCCN(Cc2nc3c(c(=O)n(C)c(=O)n3C)n2CC(N)=O)C1 (stereo not drawn)	Autofluor counter 16667
Cc1oc2nc(SCC(=O)NCCCO)nc(N)c2c1C	Autofluor counter 22217
COc1ccc(-n2c(SCC(=O)Nc3cc(C)on3)nc3c(c2=O)SC(C)C3)cc1 (stereo not drawn)	none
CCOC(=O)c1ccc(NC(=S)NCCCN2CCN(C3CCCCC3)CC2)cc1	none
N#Cc1c(N)nc(SCC(=O)NC2CCCCC2)c(C#N)c1-c1ccc(Cl)cc1	Autofluor counter 16126
CCCn1cnc2cc(NCc3cccc(OC)c3O)ccc21	Autofluor counter 19022
O=C(O)c1cccnc1SC1CC(=O)N(Cc2ccccc2)C1=O (stereo not drawn)	none
Cc1ccnc(N2C(=O)OC(C)(C)C2(C)O)c1 (stereo not drawn)	Autofluor counter 16787
CCCOc1ccc(NC(=O)CC2C(=O)N(CC)C(=S)N2Cc2cccs2)cc1 (stereo not drawn)	Autofluor counter 21389
COc1cccc(CNC(=O)c2ccc(C3SCCS3)cc2)c1	none
O=C(COC(=O)C1CCC1)c1c[nH]c2ccccc12	none
COCC(=O)NC1CCN(C(=O)Nc2ccc(Br)cc2)CC1	Autofluor counter 16587
O=S(=O)(c1ccc(F)cc1)N1CCC(N2CCCCCC2)CC1	Autofluor counter 16305
CCn1c(SCc2nc(-c3ccccc3)no2)nnc1-c1ccco1	Autofluor counter 23800
CC(=O)Nc1cccc(NC(=O)Nc2ccc(C(C)=O)cc2)c1	none
Cc1ccc(NC(=O)CSc2nc3sc(C)cc3c(=O)n2C)cc1	none
Cc1cc(C(=O)CN2C(=O)NC(Cc3c[nH]c4ccccc34)C2=O)c(C)n1C (stereo not drawn)	Autofluor counter 23788
CCCOc1ccc(-c2c(C(=O)N/N=C(\C)c3cccs3)nnn2-c2nonc2N)cc1	none
Cc1cc(NCc2ccccc2)nc(-c2ccccc2O)n1	Autofluor counter 20264, BoNT A protease inconclusive
Cc1ccc(CCNC(=O)CCNS(=O)(=O)c2ccc3c(c2)oc(=O)n3C)cc1	none
CC(C)(C)c1ccc(Oc2ccc(NC(=O)c3ccccc3C(=O)O)cn2)cc1	BoNT-F LC inh 48, Anthrax LF prot inconclusive
CCCN(C(=O)CSCc1ccccc1C)c1c(N)n(Cc2ccccc2)c(=O)[nH]c1=O	Autofluor counter inconclusive
CC(=O)c1cccc(NC(=O)C(C)OC(=O)CCc2nc3ccccc3c(=O)[nH]2)c1 (stereo not drawn)	none (no result: BH1578 lux ind)
COCCn1c(N)c(S(=O)(=O)c2cccs2)c2nc3ccccc3nc21	none
COC(CNC(=O)c1ccc2c(c1)nc(C)n2-c1cccc(F)c1)OC	Autofluor counter 21945
N#CC(C#N)=C1C=C2C=C(N3CCCCCC3)CCC2CC1 (stereo not drawn)	BoNT-F LC inh 177.0, Autofluor counter 97979, BoNT A protease 47.8, Anthrax LF prot 83.5
COc1ccc(N2CCN(Cc3nc(N)nc(Nc4ccc(C)c(Cl)c4)n3)CC2)cc1	Autofluor counter 21102
CN(C)c1ccc(NC(=O)Cn2ncn3c(cc4ccccc43)c2=O)cc1	none
CCCCN1C[C@H](CSC)[C@@H](CC(=O)Nc2ccc(OC)cc2)C1=O	none
CCC1(C)Cc2c(sc3c2c(=O)n(C)c2nnc(SCC(=O)c4ccccc4)n32)CO1 (stereo not drawn)	Autofluor counter 20408
CN(NS(=O)(=O)c1ccccc1)C(=O)c1ccccc1	none
C=CCn1c(=S)sc2c(=O)[nH]cnc21	BoNT-F LC inh inconclusive, Anthrax LF prot 53
COc1ccc(CCNC(=O)CCc2ccsc2)cc1OC	none
COc1cccc(/C=C/C(=O)OCC(=O)c2c[nH]c3ccccc23)c1OC	BoNT A protease 39.1
O=C1CC(NCc2ccccc2F)C(=O)N1c1ccccc1 (stereo not drawn)	Autofluor counter 16529
Nc1nc(Cn2nnc(-c3ccccc3Cl)n2)nc(N2CCOCC2)n1	Autofluor counter 23188, BoNT A protease inconclusive
CC(C)(C)N1C(=O)c2ccc(C(=O)Nc3cc(C(=O)O)cc(C(=O)O)c3)cc2C1=O	none
CN(C)Cc1c(C(=O)N/N=C/c2cccs2)nnn1-c1nonc1N	none
O=C(CN1CCOCC1)Nc1cc(C(F)(F)F)ccc1Cl	none
CCc1nc2ccc(C(=O)N(CC)CCN(C)C)cn2c1N(C)Cc1nccs1	none
CCOc1ccccc1-n1nnnc1SCC(=O)N(C)C1CCS(=O)(=O)C1 (stereo not drawn)	none
CN(C)c1nc(Cl)cc(N2CCOCC2)n1	Autofluor counter 22938
CC(NC(=O)c1cccnc1)c1ccc2c(c1)OCO2 (stereo not drawn)	Autofluor counter 16408, BoNT A protease inconclusive
Nc1c(C(=O)OCC2CCCO2)c2nc3ccccc3nc2n1C1CCCC1 (stereo not drawn)	Autofluor counter 32531
C=CCn1c(Cc2cccs2)nnc1SCC(=O)NC1CC1	none
O=C(COC(=O)Cc1c(F)cccc1Cl)NCc1ccc2c(c1)OCO2	none
C=CCN(c1ccc(C(=O)NCCc2ccccc2)cc1)S(C)(=O)=O	Autofluor counter 16236
CCOC(=O)CC(C#N)c1cn(C)c2ccccc12 (stereo not drawn)	none
O=C1/C(=C/C=C/c2ccccc2)Oc2c1ccc(O)c2CN1CCN(CCO)CC1	none
O=C(N/N=C1\C(=O)c2cccc3cccc1c23)c1ccc(O)cc1	none
COc1ccc(Nc2nc(N)nc(C(F)(F)F)n2)c(OC)c1	Autofluor counter 17527

From PubChem
